In this experiment the test system is DRIVER-selected RNA biosensor (aptazyme) pool. Put plainly: maximum fold change of ribozyme cleavage across biosensor pool versus no-compound control; higher = stronger biosensor response (ligand inhibits cleavage). The following applies: 10 µM. The method, then:
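CleaveSeq: a pool of resynthesized hammerhead-ribozyme RNA biosensors (sTRSV scaffold with randomized loops, 1,730 sequences) was T7-transcribed at 37 °C for 15-30 min with a single compound at 10 µM. Cleaved and uncleaved products were counted by NGS, and fold change of cleavage was computed against the DMSO-only condition. The value is the maximum fold change of cleavage over all biosensors in the pool. About 255 compounds were tested individually.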
Molecule `O=C(c1ccccc1O)N1CCOCC1` registered a maximum fold change of 1.99. The result for `Cc1ccc2[nH]c(=O)c3cc(C(=O)NCCCN(C)Cc4ccccc4)sc3c2c1` reads 7.38; that for `O=S(=O)(NCc1ccccn1)c1ccc(Br)cc1Br`, 1.99. Molecule `Cc1oc(-c2ccccc2F)nc1CS(=O)(=O)CC(=O)NC1CCCC(C)C1C` (stereo not given) came in with a maximum fold change of 4.66. With `CCN1CCN(C(=O)c2ccc(Cn3c(SCc4ccccc4F)nc4ccncc43)cc2)CC1`, the maximum fold change was determined as 2.65.

For the molecule `Cc1c(CNC(C)CCc2ccccc2)c(C(=O)O)c(C)n1Cc1cccc(Cl)c1` (stereo not given), the maximum fold change turned out to be 4.02.

On to `Cc1ccc(-c2noc(CCC(=O)NCCN3CCOCC3)n2)cc1`, for which the maximum fold change stood at 3.61.

In the case of `CCCCNCc1c(C(=O)O)c(C)n(Cc2cc(C)ccc2C)c1C`, the maximum fold change came out at 2.79. To `COc1ccc(/C=c2\s/c(=C/C(=O)c3ccc(C)cc3)[nH]c2=O)cc1OC` belongs 2.47. The result for `CCOc1ccc(CCNC(=O)CCn2c(=O)c3cccn3c3cccnc32)cc1OCC` reads 2.67; that for `CC(=O)N1C(=N)S/C(=C/c2cc3ccc(C)cc3nc2O)C1=O`, 7.51; that for `O=C1N=c2sc(nn2C(=N)/C/1=Cc1c[nH]c2c1cccc2)N1CCCC1`, 7.4. To `Cc1cccc(CNCc2c(C(=O)O)c(C)n(Cc3c(F)cccc3Cl)c2C)c1` belongs 1.89; to `COc1cc(OC)c(OC)cc1/C=C1N=C(c2ccco2)OC1=O`, 2.19; to `CN(CCCNC(=O)c1ccc(CS(=O)(=O)Cc2cccc(Cl)c2)o1)C1CCCCC1`, 1.94. `CNc1cnn(C23CC4CC(CC(CC(=O)O)(C4)C2)C3)c(=O)c1Cl` registered a maximum fold change of 4.5. The result for `Cc1ccc(NC(=O)c2cc3c(=O)oc4ccccc4c3s2)nc1` reads 6.76; that for `Cc1cc2c(c(=O)n1CCN(C)C)C(c1cccc(Br)c1)C(C#N)=C(N)O2` (stereo not given), 2.39; that for `O=C(CCc1ccccc1)N1CCC(c2ccccc2)C1` (stereo not given), 1.79. To `NC(=O)c1nc2n(c1N)CCCCC2` belongs 2.43; to `O=C(CCNC(=O)Cn1cnc2sc3c(c2c1=O)CCCC3)NCC1CCCO1` (stereo not given), 3.04; to `CCOC(=O)c1cnc(SCc2cccc(C)c2)nc1N`, 7.72. Regarding `N#C/C(=Cc1c(Oc2ccc(cc2)Br)nc2n(c1=O)cccc2)/C(=O)NC1CCCCC1`, the maximum fold change amounted to 2.99.

For the molecule `Cc1ccc(CNc2nc3ccc(C)cc3n3cnnc23)cc1`, the maximum fold change worked out at 2.77.

The molecule `Cc1c(C(=O)NCc2ccccc2Cl)oc2c1-c1[nH]ncc1CC2` displayed a maximum fold change of 2.79. To `COCCNC(=O)c1ccc(CS(=O)Cc2ccc(Cl)cc2)o1` (stereo not given) belongs 3.58; to `CCCOc1ccc(C2c3c(oc4ccccc4c3=O)C(=O)N2c2nccs2)cc1` (stereo not given), 8.73; to `Cc1cc(C2C(=O)c3ccccc3C2=O)nc2ccccc12`, 11.3. The result for `CC1(C)CC(=O)C(=Cc2c[nH]c3ccccc23)C(=O)C1` reads 2.44; that for `CCOC(=O)c1c(C)c(-c2ccccc2)n(CC(=O)NCCN(C)C)c1C`, 2.04. On to `Cc1ccc(C(=O)N(Cc2ccccc2)c2ccccn2)cc1`, for which the maximum fold change was 2.65. The result for `CC(C)CN(CC(C)C)c1nnc(NC(=O)NCc2ccco2)s1` reads 2.36; that for `O=C(NC1(C(F)(F)F)N=C(c2ccccc2)N(C2CCCCC2)C1=O)c1ccco1` (stereo not given), 2.01. Regarding `COc1ccc(C(=O)Cc2cc3cccc(OC)c3oc2=O)cc1`, the maximum fold change is 1.82. The result for `CCOCCCNC(=O)/C(C#N)=C/c1c(Oc2ccc(Br)cc2)nc2ccccn2c1=O` reads 3.31. The result for `O=C(c1ccc(CS(=O)c2cccc(Cl)c2)o1)N1CCN(C2CCCCC2)CC1` (stereo not given) reads 2.71; that for `COc1cc(C(=O)N(Cc2ccccc2F)C2CCS(=O)(=O)C2)cc(OC)c1OC` (stereo not given), 2.18; that for `CC1=C(C(=O)NCCC2=CCCCC2)C2(CCC(C)CC2)OC1=O` (stereo not given), 2.79. To `O=c1oc2cc(O)ccc2c2ccccc12` belongs 2.57; to `CCOc1cc2c(cc1OCC)C1C(C(=O)N(CC)Cc3ccccc3)c3ccccc3C(=O)N1CC2` (stereo not given), 3.54.

These data come from the supplement of paper PMC9477273.
